# Laboratory results reported in article PMC11442847.
# How the values were obtained:
# Experiment in all cases: cross-linking mass spectrometry
# Conditions in all cases: DSSO, not determined
# [1] = target: ATP1B3 (UniProt P54709)
# [2] = target: DIP2B (UniProt Q9P265)
# [3] = target: INPP5F (UniProt Q9Y2H2)
# [4] = target: ITPR2 (UniProt Q14571)
# [5] = target: NMI (UniProt Q13287)
# [6] = target: S100A6 (UniProt P06703)
# [7] = target: SLC44A1 (UniProt Q8WWI5)
# [8] = target: WAC (UniProt Q9BTA9)
substance,measurement,setting,value
"PLS3, P13797",cross-linked residues,[1],K42 - K182
"PLK3, Q9H4B4",cross-linked residues,[2],K217 - K118
"B2M, P61769",cross-linked residues,[3],K39 - K352
"OAS2, P29728",cross-linked residues,[4],K388 - K954
"RNASEH1, O60930",cross-linked residues,[5],K236 - K156
"TPD52L2, O43399",cross-linked residues,[6],K175 - K47
"KNTC1, P50748",cross-linked residues,[7],K859 - K145
"CENPN, Q96H22",cross-linked residues,[8],K245 - K175
